WRN inhibitor = inhibitors of human WRN helicase | Q14191 | WRN helicase unwinding, fluorescent forked duplex, kinetic | Potency, µM (series often up to 114 µM), inactives show at the highest dose activity change, negative = inhibition, most hits filed as inhibitors | actives 0.46% (n = 360,000) | AID 651768; note: % is set by controls: 0 for no effect and ±100 for the full control effect; nearly all actives have a fitted effect of over 55% in size
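Primary qHTS, 1536-well format. 20 nM WRN + compound, 15 min RT; start with 100 nM forked fluorophore/quencher duplex, 2 mM ATP (final); kinetic read ex 525/em 598 nm.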
POLK inh = DNA polymerase kappa (human) inhibition; actives 0.53% (n = 400,000); purified Pol kappa, fluorescent DNA synthesis assay, 10 min; AID 588579; Potency, µM (highest dose often 107 µM), for the others: top-dose activity, negative = inhibition, hits mostly inhibitors; Q9UBT6; note: % is set by controls: 0 for no effect and ±100 for the full control effect
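Enzyme at 10 nM met test compounds for 15 min at room temperature. Substrate addition (50 nM final) began the reaction, which was monitored by fluorescence at 0 and 10 min.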
POLI inh = DNA polymerase iota (human) inhibition; actives 1% (n = 390,000); Q9UNA4; Pol iota fluorescent replication assay, 10 min; Potency, µM (titrated, usually from 115 µM), for inactives: at the highest dose activity, negative = inhibition, actives largely listed as inhibitors
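Pol iota at 10 nM preincubated 15 min with compounds at room temperature; reaction started with fluorescent substrate, 50 nM final. Fluorescence read kinetically at 0 and 10 min; buffer-only wells as negative control.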
FEN1 inh = human FEN1 inhibition; P39748; Recombinant FEN1 flap cleavage, fluorescence, 15 min; actives 0.35% (n = 390,000); Potency, µM (titrated, usually from 114 µM), for inactives: at the top dose activity change, negative = inhibition, usual class: inhibitors; note: % is set by controls: 0 for no effect and ±100 for the full control effect; nearly all actives have a fitted effect of over 65% in size
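Enzyme 10 nM, 15 min RT preincubation with compound; start with substrate 50 nM final; reads at 0 and 15 min; qHTS titration, four-parameter Hill fit.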
POLB inh = DNA polymerase beta (human) inhibition; P06746; Pol beta primer extension/strand displacement, fluorescence kinetic; Potency, µM (series often up to 114 µM), for the others: at the top dose activity change, negative = inhibition, most hits filed as inhibitors; actives 1.3% (n = 340,000); note: % is set by controls: 0 for no effect and ±100 for the full control effect
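Kinetic readout of DNA synthesis with strand displacement by Pol beta. Compound and 10 nM enzyme sit 15 min at room temperature; 50 nM substrate starts the reaction, read immediately and at 10 min.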
POLH inh = DNA polymerase eta (human) inhibition; Q9Y253; recombinant Pol eta, fluorescent DNA replication assay; Potency, µM (top dose mostly 114 µM), inactives show top-dose activity change, negative = inhibition, most hits filed as inhibitors; actives 1.2% (n = 390,000); note: % is set by controls: 0 for no effect and ±100 for the full control effect
Target sequence (Q9Y253 whole entry, looked up): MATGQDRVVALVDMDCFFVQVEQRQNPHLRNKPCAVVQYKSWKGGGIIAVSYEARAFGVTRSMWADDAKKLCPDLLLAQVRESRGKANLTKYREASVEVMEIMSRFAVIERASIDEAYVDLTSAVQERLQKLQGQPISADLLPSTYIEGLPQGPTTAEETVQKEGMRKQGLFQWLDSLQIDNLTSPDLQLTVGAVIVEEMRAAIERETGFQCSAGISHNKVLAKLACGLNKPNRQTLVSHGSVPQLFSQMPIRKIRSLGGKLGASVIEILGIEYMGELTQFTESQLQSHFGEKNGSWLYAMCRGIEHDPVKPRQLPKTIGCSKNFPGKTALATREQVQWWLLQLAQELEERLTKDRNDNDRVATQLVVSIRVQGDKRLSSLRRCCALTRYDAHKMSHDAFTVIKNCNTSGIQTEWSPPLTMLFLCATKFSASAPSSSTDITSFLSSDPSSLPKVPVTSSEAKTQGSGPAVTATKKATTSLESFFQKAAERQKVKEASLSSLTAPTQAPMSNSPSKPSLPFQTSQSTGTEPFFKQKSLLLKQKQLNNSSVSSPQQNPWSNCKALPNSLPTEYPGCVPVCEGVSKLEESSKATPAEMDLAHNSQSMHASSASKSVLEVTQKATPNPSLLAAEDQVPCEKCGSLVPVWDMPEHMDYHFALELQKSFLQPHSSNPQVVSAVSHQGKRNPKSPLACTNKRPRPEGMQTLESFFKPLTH
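Pol eta (10 nM) was preincubated with compounds for 15 min at room temperature, after which fluorescent replication substrate (50 nM final) was added to start the reaction. Fluorescence was read kinetically at 0 and 10 min.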
The depositor's hits bear a star; ? = inconclusive; / = not tested or not shown; [ ] = dose if it differs, or a comment. This is a sample that favours compounds with a hit; in the whole collection about 2.4% have one here. Calls come from the whole dose curve; as a rule, active = well fitted curve in the direction sought with a large enough effect; inconclusive = small, poorly fitted or top-dose-only effect, or another doubt; inactive = no such curve, though single readings can be large; an effect the other way counts as inactive or inconclusive. Potency is the fitted concentration of half-maximal effect.

SMILES	WRN inhibitor	POLK inh	POLI inh	FEN1 inh	POLB inh	POLH inh
CN1C(=O)c2ccccc2N(C)C1c1ccc2c(c1)OCO2 (stereo not given)	-6%	-19%	2%	7%	-14%	-6%
Cc1ccc(S(=O)(=O)NCc2ccncc2)cc1	3%	7%	3%	4%	4%	-12%
Cc1cc(O)c(Sc2ncn[nH]2)cc1NS(=O)(=O)c1ccc(Cl)cc1	0%	-4%	-11%	-2%	/	-14%
CCS(=O)(=O)N1Cc2ccccc2CC1C(=O)Nc1cc(S(C)(=O)=O)ccc1Cl (stereo not given)	-8%[11.6 µM]	?	35µM*	9%	-11%	?
CCOCC(=O)Nc1cccc(-c2nc3cccnc3s2)c1C	3%	-3%	25%	15%	0%	-16%
Cc1c(CCC(=O)O)c(=O)oc2cc3occ(-c4ccc(Cl)cc4)c3cc12	-21%[11.6 µM]	-7%	?	?	?	22µM*
CCc1ccccc1N(CC(=O)NCc1ccco1)C(=O)c1snc(C(N)=O)c1N	-19%	-35%	?	6%	50µM*	20µM*
C=CCn1c(C)cc(C(=O)Cn2c(C(C)O)nc3ccccc32)c1C (stereo not given)	-3%	-1%	137%	-5%	61%	-19%
Brc1ccc(C2=CC(c3cccs3)n3ncnc3N2)cc1 (stereo not given)	-3%	-24%	?	-23%	50µM*	?
Cc1cc(C(c2ccc(C)o2)c2ccc(C)o2)c(O)c([N+](=O)[O-])c1	-13%	-11%	?	0%	6%	-19%
COC(=O)CC1[C@@]2(C)C[C@@]34OC5(C)OC6(CC[C@@]7(C)C(c8ccoc8)OC(=O)C(C(C)=O)C7[C@]6(O5)C(O)[C@@]3(O)C2O)[C@]14C (stereo not given in full)	/	-7%[60.1 µM]	/	/	/	/
C=C(C)C(=O)Nc1cccc(C2=NOC3(C2)C[C@@H](C(N)=O)N(C(=O)[C@H]2CCC(=O)N2)C3)c1 (stereo not given in full)	3%	-11%	-6%	-13%	56µM*	1%
CCCCc1nnc(SCCSc2nnc(CCCC)n2N)n1N	7%	-6%	89µM*	0%	28%	-10%
Cc1ccc(C2C=C(c3ccccc3)Nc3nc(NS(=O)(=O)c4ccccc4)nn32)cc1 (stereo not given)	/	2%	-2%	-2%	18%	?
O=C1c2ccccc2-c2onc3ccc(NCc4ccco4)c1c23	?	-26%	?	8.9µM*	?	?
C[C@@H]1NC(=O)c2cc([N+](=O)[O-])cc(I)c2OCC[C@@H](C(=O)NC(CC(=O)O)C(N)=O)NC(=O)[C@H](CCC(=O)O)NC1=O (stereo not given in full)	0%	?	?	1%	-7%	18µM*
COc1ccc(C(=O)CN2CCN(S(=O)(=O)c3ccc(C(C)C)cc3)CC2)cc1	/	-7%[60.1 µM]	22%	-11%	1%	-18%
Cc1cc2c(c(=O)o1)C1(C(=O)N(CC(=O)O)c3ccccc31)C(C#N)=C(N)O2 (stereo not given)	-30%	?	?	-12%	?	20µM*
CCOC(=O)C1=C(C)N(c2ccc(C)c(C)c2)C(=O)/C1=C\c1ccco1	-9%	-5%	12%	-16%	28%	-14%
C#CCOCCOCCOCCNc1nc(N2CCN(C(=O)CCCCCCCCCCNC(=O)[C@H](CCCCN)n3cc(CCO)nn3)CC2)nc(N2CCN(C(=O)CCCCCCCCCCNC(=O)[C@H](CCCCN)n3cc(C[C@@H](C)CC)nn3)CC2)n1	50µM*	-25%	?	28µM*	/	79µM*
CC(=O)c1c(C)[nH]c2ccc(OCC(O)CNCCc3ccccc3)cc12 (stereo not given)	/	-14%	11%	1%	/	/
COc1cccc(NC(=O)CSc2nc3c(c(-c4ccco4)c2C#N)CCCC3)c1	0%	-15%	-13%[58.9 µM]	-5%	-28%	-10%
COc1ccc(NC(=O)CN(C)CC(=O)Nc2cccc(F)c2)cc1S(=O)(=O)N1CCCCC1	50µM*	-11%	-19%	11%	/	-15%
O=C(NCCCN1CCOCC1)c1cc(-c2ccc(F)cc2)nc2ccccc12	4%	-17%	-2%	7%	/	-9%
CCC(C)NC(=O)Cn1c(=O)n(Cc2ccc(C(=O)NCc3ccc(C)cc3)cc2)c(=O)c2ccccc21 (stereo not given)	/	8%	43%	-3%	20µM*	?
SMILES	WRN inhibitor	POLK inh	POLI inh	FEN1 inh	POLB inh	POLH inh
COc1cc(C(=O)OCC(=O)N2CCCC2=O)cc(OC)c1C	-19%	?	?	-12%	/	32µM*
Cc1nc2c(C(=O)NCCc3ccc(Cl)cc3)c[nH]n2c(=O)c1Cc1ccccc1F	/	-13%	71µM*	?	?	?
CCCCC[C@H](O)C/C=C1/C(=O)C=C[C@@H]1C/C=C\CCCC(=O)O	/	-5%[19.4 µM]	/	/	/	/
CCOC(=O)N1CCN(C2=C(NS(=O)(=O)c3ccc(NC(C)=O)cc3)C(=O)c3ccccc3C2=O)CC1	1%[11.6 µM]	-10%	6.3µM*	?	?	-5%
CCOC(=O)C1=C(c2ccccc2)N=c2s/c(=C\c3cc(OC)c(OC)c(OC)c3)c(=O)n2C1c1cccs1 (stereo not given)	-22%	-18%	?	-3%	3%	-12%
CN(CC(=O)Nc1ccc(F)cc1)C(=O)CCc1nc2sc3c(c2c(=O)[nH]1)CCCC3	-4%[11.6 µM]	-36%	35µM*	-15%	/	16µM*
Cc1cc(=O)n(CCCc2ccccc2)[nH]1	2%	12%	10µM*	8%	/	-13%
O=C(Nc1cccc(C(F)(F)F)c1)c1ccc2nc(-c3ccco3)c(-c3ccco3)nc2c1	25µM*	45µM*	16µM*	?	10µM*	8.9µM*
C=C1C=C(C)n2ncc(C(=O)NCCCCCC)c2N1	/	2%	28%	-7%	/	/
Cc1cccc(C(=O)NNc2ncnc3c2cnn3-c2ccc(C)cc2C)c1	/	-3%[60.1 µM]	8%	-1%	2%	-13%
N[C@@H](Cn1ccc(=O)n(Cc2ccccc2C(=O)O)c1=O)C(=O)O	/	-8%[19.4 µM]	/	/	/	/
COC(=O)/C=c1/s/c(=C(\C#N)C(=O)NCc2ccco2)n(-c2ccccc2)c1=O	-8%[11.6 µM]	-10%	89µM*	5%	18%	?
O=c1ccc(NS(=O)(=O)c2ccccc2Cl)cn1Cc1ccc(Cl)c(Cl)c1	2%	-3%	-24%	71µM*	-23%	-7%
NC(=O)c1c(NC(=O)c2cc3ccccc3o2)sc2c1CCC2	-13%[57.1 µM]	-32%	?	0%	50µM*	?
Cc1cc(-c2nc3ncccc3o2)ccc1NC(=O)c1ccc(Cl)cc1	/	-5%	7%	18%	-2%	-11%
COC(=O)c1sc(-c2ccc(Cl)cc2)cc1NC(=O)c1ccccc1C(=O)O	-31%	-21%	33%	?	?	?
COC(=O)C1CCN(CC(=O)Nc2sc3c(c2C#N)CCC3)CC1	-26%	-1%	-35%	-2%	40µM*	?
O=C1/C(=C/c2ccccc2Cl)SC(=S)N1CCC(=O)N1CCCCC1CCO (stereo not given)	-6%[11.6 µM]	?	25µM*	-27%	1%	-12%

Compound activity deposited in PubChem BioAssay by National Center for Advancing Translational Sciences (NCATS).
